Vif inh – blocks HIV Vif function; HEK293T cells, Vif self-association by quenched fluorescence, imaging, 24 h; inhibition, % at 7.49 µM; actives 0.35% (n = 340,000); in the data active = inhibition above about 50%, passing the limit was not always enough
Neddylation inh – blocks human cullin neddylation. TR-FRET cullin neddylation, biochemical. P61081+Q13564. actives 0.58% (n = 360,000). inhibition, % at 25 µM; in the data active = inhibition above about 36%
Target sequence (P61081 whole entry, looked up): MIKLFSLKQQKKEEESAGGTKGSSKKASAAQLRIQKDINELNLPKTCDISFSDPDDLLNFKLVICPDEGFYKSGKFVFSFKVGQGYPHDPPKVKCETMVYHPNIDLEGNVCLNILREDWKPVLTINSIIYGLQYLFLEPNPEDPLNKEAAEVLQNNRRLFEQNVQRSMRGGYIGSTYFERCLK
Target sequence (Q13564 whole entry, looked up): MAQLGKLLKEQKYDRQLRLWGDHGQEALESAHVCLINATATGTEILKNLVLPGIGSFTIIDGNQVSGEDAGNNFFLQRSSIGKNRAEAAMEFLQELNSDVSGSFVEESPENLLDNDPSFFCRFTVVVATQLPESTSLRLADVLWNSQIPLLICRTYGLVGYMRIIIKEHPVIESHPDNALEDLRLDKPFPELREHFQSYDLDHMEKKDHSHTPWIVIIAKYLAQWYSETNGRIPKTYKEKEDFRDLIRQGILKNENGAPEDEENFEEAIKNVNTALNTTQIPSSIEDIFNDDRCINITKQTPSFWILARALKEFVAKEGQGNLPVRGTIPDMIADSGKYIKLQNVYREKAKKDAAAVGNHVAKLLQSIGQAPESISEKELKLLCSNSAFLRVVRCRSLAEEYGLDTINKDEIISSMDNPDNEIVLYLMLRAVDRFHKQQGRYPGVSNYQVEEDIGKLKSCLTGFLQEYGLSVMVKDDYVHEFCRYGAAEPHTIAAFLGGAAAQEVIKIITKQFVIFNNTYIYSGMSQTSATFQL
INS-1E GSIS act – primary screen for activators of insulin secretion dependent on glucose, INS-1E cells, GLuc reporter luminescence | INS-1E GLuc reporter insulin secretion, 2-3 h | activation, % at 16.6 µM | actives 0.61% (n = 370,000) | AID 743287;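 active = lowest replicate activation of at least 40%, so every replicate reaches that level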;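 also: 0% = median of neutral control wells and 100% = median of IBMX positive control wells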
dFosB act-1 – enhances mouse delta FosB homodimer DNA binding; P13346; purified delta FosB, TAMRA-CDK5 oligo fluorescence polarization; percent of positive-control signal above neutral wells; activation, % at 25 µM; actives 0.99% (n = 340,000);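 active = mean activation above about 17%, with every replicate also reaching it, limit read from the data, passing the limit was not always enough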
Bfl-1 A1 inh – inhibitors of the anti-apoptotic protein A1, read as caspase activation; caspase activation, % (concentration not given with the values); MEF A1-2A-BIM cells, Caspase-Glo 3/7 luminescence, 3 h; percent of clofoctol response, vehicle zero; actives 0.066% (n = 330,000);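 active = over half of replicate activation scores above 10%, or exactly half above 10 with the replicate mean above 10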
dFosB act-2 – activators of mouse delta FosB homodimer DNA binding; 2,400 tested, under 10 active; AID 588690; shares compounds with dFosB act-1; purified delta FosB, TAMRA-CDK5 oligo fluorescence polarization; normalised: neutral wells 0, positive control 100; activation, % at 24.9 µM;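 active = highest replicate activation at or above 34% and every replicate reaching that threshold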;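 also: higher polarization means more probe DNA bound by delta FosB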
* marks the source's active call; other numbers are inactive results; ? = inconclusive; · = not tested or not shown. Sampled rows, rich in hits. Any-hit rate of the full collection: about 1.9%.

SMILES | Vif inh | Neddylation inh | INS-1E GSIS act | dFosB act-1 | Bfl-1 A1 inh | dFosB act-2
CCCCCC(=O)Nc1ccc2oc(-c3cccnc3)nc2c1 | -3.2 | · | · | 0.7 | -1.0 | ·
Cc1ccc(C(=O)c2oc3ccccc3c2NC(=O)c2cc(-c3ccccc3O)n[nH]2)cc1 | 3.0 | · | -2.9 | 30.9* | 0.0 | -4.8
Cc1cc(C)c2cc(CN(CCN3CCCC3)C(=O)Nc3ccc(F)cc3)c(=O)[nH]c2c1 | 3.2 | -20.4 | · | 31.3* | 1.6 | -7.9
CN(C)C(=O)c1cccc(-c2ccc3c(c2)[C@@H]2[C@@H](CCN2C(=O)Cc2ccncc2)[C@@H](CO)N3)c1 | · | · | 15.7 | · | · | ·
CCOC(=O)Cn1c(=NC(=O)c2sc3ccccc3c2Cl)sc2cc(S(N)(=O)=O)ccc21 | -8.2 | · | 70.7* | 91.5* | -0.1 | -3.6
C[C@@H]1CN([C@@H](C)CO)C(=O)c2cc(C#Cc3ccccn3)cnc2O[C@H]1CN(C)CC1CCCC1 | · | · | -3.9 | · | · | ·
O=C(COC(=O)c1cc(Cl)ccc1O)Nc1ccc2c(c1)OCCO2 | 5.6 | 17.7 | 7.0 | 29.7* | -0.9 | 0.8
COc1ccc(/C=C/C(=O)Nc2ccc(-n3nncc3-c3ccc(OC)c(OC)c3)cc2)cc1OC | -0.9 | · | · | 45.8* | -0.9 | -1.6
COc1ccc([N+](=O)[O-])cc1NC(=O)CCNC(=O)Cn1ccc2ccccc2c1=O | 1.7 | -8.2 | 6.0 | 19.2* | 1.3 | -4.6
O=C(NC1CCN(Cc2ccccc2)CC1)c1cccc(S(=O)(=O)Nc2ccc(SC(F)F)cc2)c1 | · | -24.1 | -15.6 | 25.9* | -0.5 | 2.0
CCCCn1c(SCC(=O)c2ccc(OC)c(OC)c2)nc2cc(S(N)(=O)=O)ccc21 | -8.5 | -190.4 | 21.3 | 23.0* | 2.1 | 0.2
COc1cccc(C(=O)Nc2nnc(-c3ccc(OC)cc3OC)s2)c1 | 26.1 | -44.5 | 8.7 | 38.6* | -0.7 | 7.2
CO[C@@H]1CN(C)C(=O)c2cc(NC(=O)C3CCCC3)ccc2OC[C@H](C)N(C(=O)CC2CC2)C[C@@H]1C | · | · | 2.5 | · | · | ·
CNc1ccc([N+](=O)[O-])cc1-c1nc2ccccc2[nH]c1=O | 3.1 | -7.7 | 13.7 | 39.7* | -0.1 | 0.9
CCn1c(SCC(=O)Nc2ccc(NC(C)=O)cc2)nc2c([nH]c3ccccc32)c1=O | 14.2 | 6.8 | 33.6 | 39.2* | -0.6 | -0.5
O=C(COC(=O)/C=C/c1cccc(Cl)c1)Nc1ccc2[nH]c(=O)[nH]c2c1 | 19.9 | 12.5 | -5.7 | 26.9* | -0.1 | 0.4
C[C@@H]1CCCCO[C@@H](CN(C)CC2CCCCC2)[C@H](C)CN([C@H](C)CO)C(=O)c2cc(NC(=O)Nc3cccc4ccccc34)ccc2O1 | · | · | -17.4 | · | · | ·
COc1ccc2nc(NC(=O)C3CCN(S(=O)(=O)c4cccs4)CC3)sc2c1 | · | -1.2 | · | 25.3* | 0.5 | ?
COc1cc(/C=N\NC(=O)c2ccc(-c3ccccc3)cc2)ccc1OCC(N)=O | ? | · | -1.3 | 66.4* | -0.2 | 6.4
C[C@H]1CN([C@@H](C)CO)C(=O)Cc2cc(NS(=O)(=O)c3ccccc3)ccc2O[C@@H]1CN(C)CC1CC1 | · | · | 17.8 | · | · | ·
Cc1nn(Cc2ccc(F)cc2)c2sc(C(=O)Nc3nccs3)cc12 | -1.1 | -6.7 | -0.3 | 49.0* | -0.7 | 7.0
O=C1CSC(c2ccccc2)N1c1ccccc1F (stereo not drawn) | -12.4 | -1.3 | 38.7 | -2.9 | -0.5 | ·
COCCn1c(SCC(=O)Nc2ccc(F)cc2)nc2c([nH]c3ccccc32)c1=O | 12.5 | 6.3 | 6.9 | 11.1 | 1.2 | ·
CC(=O)Nc1c(C(=O)c2ccc(F)cc2)oc2ccccc12 | -9.8 | 7.1 | · | -3.2 | 1.1 | ·
COc1ccc(-c2nnc(SCc3nc4ccccc4c(=O)[nH]3)o2)cc1 | 52.1* | -116.8 | 10.7 | 19.0* | -0.5 | -1.8
SMILES | Vif inh | Neddylation inh | INS-1E GSIS act | dFosB act-1 | Bfl-1 A1 inh | dFosB act-2
CCN(CC)CCN(C(=O)c1ccc(S(=O)(=O)N2CCCCC2)cc1)c1nc2cc3c(cc2s1)OCO3 | 0.5 | 0.3 | · | 31.5* | 0.4 | -1.1
O=C(NC(=S)Nc1nc(-c2cccc([N+](=O)[O-])c2)cs1)c1ccccc1Cl | 0.1 | 7.9 | 10.6 | 88.2* | -0.3 | 4.6
O=C(C[C@H]1CC[C@@H]2[C@H](COC[C@@H](O)CN2Cc2cccc(Cl)c2)O1)Nc1nccs1 | · | · | -0.8 | · | · | ·
COc1ccc(NC(=O)N(C)C[C@H]2OCc3cn(nn3)CCCC(=O)N([C@H](C)CO)C[C@H]2C)c(OC)c1 | · | · | -1.3 | · | · | ·
CC(=O)c1ccc(S(=O)(=O)N(CCCO)Cc2cc3cc4c(cc3[nH]c2=O)OCCO4)cc1 | 6.2 | 1.9 | 15.3 | -9.4 | -1.2 | ·
Cc1cc(NC(=O)CN2CCc3ccccc3C2)nc2c1c(=O)oc1ccccc12 | 0.5 | -69.7 | · | 30.7* | 0.6 | 0.5
Cc1nn(CC(=O)NCCc2cccs2)c(=O)c2nn(-c3ccccc3)c(C)c12 | 1.2 | -15.3 | 2.9 | -11.1 | 0.7 | ·
C[C@@H]1CN([C@@H](C)CO)C(=O)c2cc(/C=C/c3ccccc3)cnc2O[C@H]1CN(C)C(=O)CN(C)C | · | · | 9.1 | · | · | ·
COc1cc(C2Nc3ccccc3C(=O)N2c2ccccc2OC)ccc1O (stereo not drawn) | · | · | · | -0.9 | -0.5 | ·
Cc1cc(=O)oc2cc(NC(=O)C(C)N3C(=O)C4CCCCC4C3=O)ccc12 (stereo not drawn) | 3.1 | 73.2* | 4.1 | -2.6 | -0.3 | ·
COc1ccc(Cl)cc1C(=O)NC(=S)Nc1cc(-c2nc3ccccc3[nH]2)ccc1C | -10.4 | 16.2 | · | 36.2* | 1.8 | 1.7
Cc1ccc(C)c(Nc2nn3c(=O)c4ccc(C(=O)NCc5cccnc5)cc4nc3s2)c1 | 3.1 | 26.7 | -3.6 | 98.7* | -1.1 | -1.4
C[C@H](CO)N1C[C@H](C)[C@@H](CN(C)C(=O)Nc2cccc3ccccc23)OCCCC[C@H](C)Oc2ccc(NS(=O)(=O)c3ccc(F)cc3)cc2C1=O | · | · | -8.5 | · | · | ·
CSc1ccccc1NC(=O)c1cc(-c2ccc3c(c2)OCO3)on1 | 25.1 | 6.2 | -2.9 | 7.7 | -4.2 | ·
C[C@@H]1CN([C@@H](C)CO)C(=O)c2cc(NS(=O)(=O)c3ccc(Cl)cc3)ccc2O[C@@H]1CN(C)C(=O)Nc1cccc2ccccc12 | · | · | -8.7 | · | · | ·
O=C(Cn1ncc2c([nH]c3ccccc32)c1=O)NCCc1ccccc1 | -0.3 | 3.5 | 5.7 | 43.5* | -0.9 | -1.4
Cc1ccc(S(=O)(=O)N(C)C[C@@H]2Oc3ccc(NC(=O)C4CC4)cc3C(=O)N([C@@H](C)CO)C[C@@H]2C)cc1 | · | · | 16.9 | · | · | ·
COc1ccc(NC(=O)COC(=O)CCC(=O)c2cccs2)cc1OC | -9.0 | -9.5 | 35.8 | -17.9 | 0.1 | ·
COC(=O)CSc1nc2ccc(N)cc2s1 | -5.3 | 11.1 | -5.5 | 0.9 | -0.6 | ·
CC(=O)c1cn(CC(=O)Nc2ccccc2C(F)(F)F)c2ccccc12 | -52.0 | -3.5 | 20.9 | 3.9 | -0.5 | ·
Cc1noc(C)c1NC(=O)Nc1ccc2c(c1)C(=O)N([C@H](C)CO)C[C@@H](C)[C@H](CN(C)C(=O)Nc1ccccc1)O2 | · | · | 27.9 | · | · | ·
CC(C)C(=O)Nc1ccc(Cl)cc1-c1nc2ccccc2[nH]c1=O | -2.4 | 1.2 | -10.5 | -0.4 | 0.9 | ·
COc1ccc2c3c(n(C)c2c1)[C@@H](CO)N(C(=O)Nc1ccccc1F)CC31CCN(C(C)=O)CC1 | · | · | -19.3 | · | · | ·

Screens from PubChem BioAssay.
